Screening results as filed in PubChem BioAssay.
PV pol inh: poliovirus RdRp elongation inhibitors, primary screen, biochemical, fluorescence polarization, total intensity | Genome polyprotein (Poliovirus type 1 (strain Mahoney)), P03300 | actives 0.66% (n = 150,000) | poliovirus polymerase elongation; active compounds read low | % elongation, % (compound at 16.7 µg/mL); in the data active = % elongation below about 90%
Mtb MenB inh: M. tuberculosis MenB inhibitors, primary screen, biochemical, absorbance. 1,4-dihydroxy-2-naphthoyl-CoA synthase (Mycobacterium tuberculosis (strain ATCC 25618 / …. MenB enzyme assay, absorbance read-out. inhibition, % (no concentration beside the values). actives 0.43% (n = 100,000). AID 540299, 2011; in the data active = inhibition above about 21%, passing the limit was not always enough
Target sequence (P9WNP5 whole entry, looked up): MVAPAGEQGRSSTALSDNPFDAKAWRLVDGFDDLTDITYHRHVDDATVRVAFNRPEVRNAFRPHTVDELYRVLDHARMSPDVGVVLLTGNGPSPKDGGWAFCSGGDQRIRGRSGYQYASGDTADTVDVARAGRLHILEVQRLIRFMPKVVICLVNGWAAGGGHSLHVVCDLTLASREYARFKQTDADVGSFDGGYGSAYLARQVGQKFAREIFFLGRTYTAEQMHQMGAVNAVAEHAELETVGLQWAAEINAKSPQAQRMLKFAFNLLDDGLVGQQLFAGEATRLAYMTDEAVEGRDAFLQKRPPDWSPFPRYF
AID504770: growth inhibition of E. coli YBA685, primary screen, V. cholerae RctB inhibitors | actives 0.27% (n = 130,000) | E. coli YBA685 rctB-dependent plasmid, OD600 growth, 3 h; active compounds read low | AID 504770, 2011 | z-score (test concentration not listed); in the data active = z-score below about -2, passing the limit was not always enough
MbtI inh: MbtI salicylate synthase inhibitors, primary screen, biochemical, fluorescence intensity; AID 493033, 2011; actives 0.89% (n = 100,000); inhibition, % (concentration not given with the values); purified MbtI enzyme, fluorescence intensity read-out; in the data active = inhibition mostly above about 56%, no sharp cut-off; inactive = mostly below about 77%
An asterisk follows results filed as active; i = inactive; . = not tested or not shown; ! = not active in a repeat. This is a sample that favours compounds with a hit; in the whole collection about 1.4% have one here.

SMILES	PV pol inh	Mtb MenB inh	AID504770	MbtI inh
CCOC(=O)C1(c2ccccc2)CCN(C(=O)c2ccccc2O)CC1	104.0	1.9	0.05	.
CC(C)S(=O)(=O)C1=NSC2=NC(=O)/C(=C\c3ccco3)C(=N)N21	79.0*	-63.3	0	15.4
N#CC(Cc1ccccc1)c1ccccc1 (configuration not stated)	.	.	0.05	.
CCOc1cc(CNc2ccc(O)cc2)ccc1OCc1ccc(Cl)cc1	80.0*	.	.	.
O=C1/C(=C/c2c[nH]c3ccccc23)COc2ccccc21	.	.	2.25	.
CCc1ccccc1N(C)S(=O)(=O)c1c(C)noc1/C=C/N(C)C	101.0	11.6	0.1	7.3
CCN(CC)N=Nc1ccc(NC(C)=O)cc1	106.0	9.7	-2.85	90.1*
CC(=O)Oc1ccc(-c2ccc(C(=O)O)cc2)cc1C	103.0	.	-0.1	-9.9
NC(=O)c1ccccc1NCC(=O)c1ccc(Cl)cc1	.	.	-2.25*	.
O=C1CC(c2nnc(Cc3ccc4c(c3)OCO4)o2)CN1c1ccccc1 (configuration not stated)	99.0	-36.8	-1	-1.9
CC(C)CNC(=O)c1cc(-c2ccccc2O)on1	101.0	-19.5	-0.25	-35.4
COc1cccc(N=C2NNC(C)=C(C(=O)N(C)C)S2)c1	83.0*	-6.7	-0.75	58.8*
COc1ccc2oc(=O)c(C(=O)N(C)Cc3cccnc3)cc2c1	102.0	-54.2	1.2	10.3
CCN(CC)Cn1nc(-c2ccccc2Cl)oc1=S	102.0	-8.6	-1.95	8.9
Cc1sc2ncnc(N)c2c1C	67.0*	-15.4	1.65	i
CCOc1ccccc1NC(=O)/C=C/C(N)=O	.	.	-0.8	.
COc1ccc(C2C(C#N)=C(N)OC3=C2C(=O)CCC3)cc1 (configuration not stated)	102.0	-19.0	-0.15	11.3
C=CCC1Cc2ccccc2C(C)N1 (configuration not stated)	.	.	0.6	4.2
CCOC(=O)Cn1c(Cl)c(/C=N/NC(=O)c2ccccc2)sc1=O	.	-46.8	0.05	3.0
O=C(/C=C/Sc1nc2ccccc2o1)c1ccccc1	97.0	-6.3	0.3	54.0*
CSC1=NC(C)(C)Cc2c(C)cccc21	90.0*	0.2	-0.65	.
CCC1(CC)OC(c2ccccn2)Nc2ccccc21 (configuration not stated)	.	.	-0.3	.
Cc1ccc(C(=O)C(C)OC(=O)C2=COCCO2)cc1C (configuration not stated)	90.0*	0.7	0.3	1.2
Cn1c(SCCCn2c(=O)[nH]c3ccccc32)nnc1C1COc2ccccc2O1 (configuration not stated)	108.0	2.3	-0.3	-10.4
CCNc1nc(C)nc2sc(CC)cc12	103.0	31.7*	-0.15	.
SMILES	PV pol inh	Mtb MenB inh	AID504770	MbtI inh
S=C(c1cccs1)N1CCCC1	101.0	-4.3	0.8	.
Cc1ccc(S(=O)(=O)NC(CO)C(=O)O)cc1 (configuration not stated)	102.0	30.9*	-0.65	4.8
Cc1ccc(C(=O)Nc2nncs2)cc1	101.0	26.2*	-0.55	16.2
N#Cc1ccc(Sc2ccc(C#N)c(C#N)c2)cc1C#N	100.0	-52.6	-0.85	100.2*
COc1ccc(CN(C(=O)c2cccc(Cl)c2)C2CCS(=O)(=O)C2)cc1OC (configuration not stated)	103.0	-16.5	-0.65	-16.6
COCCn1c(C)cc(/C=C2\C(=O)Nc3cc(Cl)ccc32)c1C	108.0	-128.5	-0.2	0.7
COC(=O)C1=NOC2C(=O)N(c3ccccc3)C(=O)C12 (configuration not stated)	.	.	-1.45	-2.7
O=S1(=O)CCC(NC(=S)S)C1 (configuration not stated)	101.0	.	-1.55	95.6*
COP1(=S)/C(=C2/N(C)c3ccccc3C2(C)C)C=NN1C (configuration not stated)	70.0*	-81.8	0.65	99.6*
N#C/C(=C\c1ccc(O)c(O)c1)C(N)=S	104.0	-5.8	.	71.5*
N#CSC12CN3CN(CN(C3)C1)C2	99.0	32.5*	0.2	5.7
O=c1[nH]nc2c3c(cccc13)-c1ccccc1-2	99.0	57.9*	1	1.2
O=C(c1ccco1)n1c(=S)nc2ccccn21	83.0*	-16.0	0	.
Cc1nc(Cc2nnc(SCC(=O)NC(=O)c3cccn3C)o2)cs1	104.0	-10.2	0.1	-3.7
Cc1ccc(S(=O)(=O)CCc2nnc(NC(=O)C3CCCN3C(=O)NC3CCCCC3)s2)cc1 (configuration not stated)	101.0	-14.9	-0.7	-0.9
CCOC(=O)c1ccc(N=C=S)cc1	95.0	7.7	-2.15*	8.9
O=C(CC1Sc2ncnn2C1=O)Nc1ccccc1 (configuration not stated)	100.0	-15.7	-0.4	100.0*
C=CCN1CCN(Cc2nnnn2Cc2ccc(OC)cc2)CC1	103.0	42.3*	0.85	1.4
O=c1[nH]c(-c2ccco2)nc2sc3c(c12)CCCC3	103.0	.	-0.3	i
O=C(O)C1C2C=CC(C2)C1C(=O)N1CCN(Cc2ccccc2)CC1 (configuration not stated)	80.0*	-28.2	0.05	-1.1
CC(C)c1ccccc1OCC(=O)O	98.0	.	0.6	-7.4
Cc1cc(=S)nc(-c2ccccn2)[nH]1	155.0	-39.7	-0.35	81.3*
O=c1c2ccccc2n2c(-c3ccc(F)c(F)c3)nnc2n1CCc1ccccc1	105.0	.	.	.
O=C(CSc1nc2ccccc2s1)NNc1ncnc2c1cnn2Cc1ccccc1	100.0	6.4	1.7	56.2*
O=C(O)/C(=C(/O)c1ccccc1)c1nc2ccccc2[nH]1	99.0	-5.5	-0.45	5.1
SMILES	PV pol inh	Mtb MenB inh	AID504770	MbtI inh
O=C(COC(=O)c1nc(Cl)ccc1Cl)c1ccc2[nH]c(=O)[nH]c2c1	38.0*	-8.4	0.2	-6.0
CNS(=O)(=O)c1ccc2ccccc2c1	101.0	.	0.6	-1.8
COC(=O)C1=C(Nc2ccccc2NC(=O)c2ccccc2C(=O)O)CSC1	105.0	-7.4	-0.95	18.8
Cc1nc(-c2c(C)[nH]c3ccccc23)cs1	89.0*	9.3	0	86.5*
CC1(C)CC(=O)C=C(NCCc2ccccc2)C1	101.0	32.8*	1.6	23.5
CCOCCCNC1CC(C)CC(C)(C)C1 (configuration not stated)	101.0	-14.1	-2.2*	-17.1
C/C(=N\NC(N)=S)c1ccc(O)cc1	104.0	-23.7	-1.25	31.9
CCOC(=O)c1cc(-c2ccccc2)n(CCC(=O)N2CCn3c2nc2ccccc23)c1C	99.0	1.0	-0.25	-18.2
CCCc1ccc(OCC(=O)Nc2sc3c(c2C(=O)OC)CCCCC3)cc1	85.0*	.	.	.
O=C(O)COCCN1CCCC1=O	101.0	-15.6	0.3	-5.3
Cc1nn(-c2ccccc2)c2c1CC1(C(=O)NC(=O)c3ccccc31)C1CCCN21 (configuration not stated)	83.0*	11.1	1.55	34.6
O=C1CSC(=S)N1Nc1ccccc1	105.0	-58.8	-3.95	75.8*
O=C1NN(c2ccccc2)C(=O)/C1=C/c1ccc(Br)cc1	98.0	79.4*	-0.3	.
